Assay results as given in PubChem BioAssay (Tox21).
Several values for one entry are separate records, joined by “and”; a condition that tells them apart may be missing. Equal values may be shown once. Records with an inconclusive call do not appear. Some structures have more than one record in an assay (separate samples or runs), and their calls can disagree. Activity calls are given as the source filed them. Unless noted, calls follow the shape of the dose curve; as a rule, active = well fitted curve in the direction sought with a large enough effect in the repeat runs; inconclusive = weak or mixed curves; inactive = flat fitted curve, though single readings scatter. Starred links: 1 amine or outer side, 2 acyl side, 3 side chain; linkers in the order of their positions; H or OH if unused. Positions of bridges follow the written chain, without caps; N, C: chain ends. Non-standard residues stand in square brackets, D forms with d. Residues, ends and D or L forms follow the SMILES beside them. Chains are numbered I, II in the order given. Actinocin(9to1) = Cc1c2oc3c(C)ccc(C(=O)[*:1])c3nc-2c(C(=O)[*:2])c(N)c1=O; NMeV = CN[C@H](C(=O)O)C(C)C; Sar = CNCC(=O)O

Legend:
[1] = qHTS assay to test for compound auto fluorescence at 535 nm (green) in HEK293 cells (AID 720680)
[2] = qHTS assay to test for compound auto fluorescence at 460 nm (blue) in HEK293 cell free culture (AID 720681); also: potency is read from the fitted curve at half-maximal effect
How it was run: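 Blue fluorescence (Ex 405/Em 460 nm, triamterene-equivalent) was read immediately after pin transfer of compound or DMSO into medium (DMEM, 10% FBS) without cells.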

[3] = qHTS assay to test for compound auto fluorescence at 535 nm (green) in HEK293 cell free culture (AID 720682)
How it was run: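 DMEM + 10% FBS, cell-free; cpd or DMSO pinned in; Ex485/Em535 read; output as fluorescein-equivalent signal.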

[4] = qHTS assay to test for compound auto fluorescence at 590 nm (red) in HEK293 cell free culture (AID 720683)
How it was run: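 Red-channel autofluorescence of compounds in culture medium (DMEM, 10% FBS), no cells, measured at 540/590 nm. Rose Bengal sodium is the reference fluorophore for equivalence.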

[5] = qHTS assay to test for compound auto fluorescence at 590 nm (red) in HepG2 cell free culture (AID 720684)
How it was run: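 Steps: dispense MEM/10% FBS medium, no cells; pin compound or DMSO vehicle; read red channel, Ex/Em 540/590 nm. Output given as Rose Bengal sodium equivalents.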

[6] = qHTS assay to test for compound auto fluorescence at 460 nm (blue) in HepG2 cell free culture (AID 720685); also: potency is read from the fitted curve at half-maximal effect
How it was run: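 Compound (23 nL) or DMSO pinned into cell-free MEM with 10% FBS; blue fluorescence read at 405/460 nm excitation/emission, expressed as auto-fluorescence equivalency to triamterene.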

[7] = qHTS assay to test for compound auto fluorescence at 535 nm (green) in HepG2 cell free culture (AID 720686)
[8] = target: Glucocorticoid receptor (Homo sapiens) (UniProt P04150); experiment: qHTS assay to identify small molecule agonists of the glucocorticoid receptor (GR) signaling pathway (AID 720691; active = well fitted activation curve with a large enough effect in the signal ratio in the repeat runs, not every such curve was filed as active; the % refers to the signal ratio; also: potency is read from the fitted curve at half-maximal effect)
Glucocorticoid receptor (Homo sapiens), sequence (P04150 whole entry, looked up): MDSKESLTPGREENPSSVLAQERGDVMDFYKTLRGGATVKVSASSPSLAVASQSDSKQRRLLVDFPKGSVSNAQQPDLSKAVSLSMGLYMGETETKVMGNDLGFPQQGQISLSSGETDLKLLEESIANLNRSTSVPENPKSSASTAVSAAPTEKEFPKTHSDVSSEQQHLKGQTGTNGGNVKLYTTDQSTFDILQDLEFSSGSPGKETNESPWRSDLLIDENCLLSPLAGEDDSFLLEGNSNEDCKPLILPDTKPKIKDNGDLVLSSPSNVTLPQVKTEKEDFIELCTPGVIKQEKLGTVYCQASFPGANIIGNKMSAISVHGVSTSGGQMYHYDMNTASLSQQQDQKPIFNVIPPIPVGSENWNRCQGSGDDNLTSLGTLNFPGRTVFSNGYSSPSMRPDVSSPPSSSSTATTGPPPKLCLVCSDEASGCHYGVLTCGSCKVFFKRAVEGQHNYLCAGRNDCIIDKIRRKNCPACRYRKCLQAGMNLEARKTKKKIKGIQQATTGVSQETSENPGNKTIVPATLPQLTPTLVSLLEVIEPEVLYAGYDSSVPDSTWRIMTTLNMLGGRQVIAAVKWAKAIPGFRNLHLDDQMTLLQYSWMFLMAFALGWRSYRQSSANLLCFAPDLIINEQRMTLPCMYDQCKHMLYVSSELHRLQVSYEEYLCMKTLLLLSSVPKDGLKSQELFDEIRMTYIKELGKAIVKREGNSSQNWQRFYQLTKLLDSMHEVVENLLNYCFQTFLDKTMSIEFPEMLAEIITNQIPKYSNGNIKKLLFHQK
How it was run: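 Fluorescence intensity from LiveBLAzer B/G FRET substrate (2 h, room temperature) reports beta-lactamase expression driven by the glucocorticoid response element in GR-bla HeLa cells after 18 h compound exposure at 37 C.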

[9] = target: Glucocorticoid receptor (Homo sapiens) (UniProt P04150); experiment: qHTS assay to identify small molecule antagonists of the glucocorticoid receptor (GR) signaling pathway (AID 720692; active = well fitted inhibition curve with a large enough effect in the signal ratio in the repeat runs, not every such curve was filed as active; the % refers to the signal ratio; also: potency is read from the fitted curve at half-maximal effect)
How it was run: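 HeLa GR-bla cells; cmpd + dex 5 nM final, 18 h 37 C; LiveBLAzer B/G FRET substrate 2 h RT; fluorescence intensity read. Antagonist mode, qHTS.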

[10] = qHTS assay to test for compound auto fluorescence at 460 nm (blue) in HepG2 cells (AID 720687); also: potency is read from the fitted curve at half-maximal effect
How it was run: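 Blue-channel autofluorescence (Ex/Em 405/460 nm, triamterene-equivalent) was measured after 1 hr compound exposure at 37 C, 5% CO2. Cells were HepG2, plated overnight at 37 C in MEM plus 10% FBS.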

Measured: Potency
Tags tell the direction and shape of the fitted curve or compound fluorescence and quenching.

O=C(O)c1cccc(C(=O)O)c1
not listed: [10]
inactive: all other assays above

CC(C)CCCCCCc1ccc(O)cc1
not listed: [9]
inactive: all other assays above

CCC(C)(C)C(=O)O[C@H]1C[C@@H](C)C=C2C=C[C@H](C)[C@H](CC[C@@H]3C[C@@H](O)CC(=O)O3)[C@H]21
6.44 µM (active) and inactive: [8]
not listed: [9]
inactive: all other assays above

CC[C@H]1CN2CCc3cc(OC)c(OC)cc3[C@@H]2C[C@@H]1C[C@H]1NCCc2cc(OC)c(OC)cc21
active: [9] 1.51 µM
not listed: [10]
inactive: all other assays above

CCCOC(=O)c1cc(O)c(O)c(O)c1
inactive: all assays above

CC(N)=O
inactive: all assays above

CCN(CC)C(=O)Nc1ccc(OCC(O)CNC(C)(C)C)c(C(C)=O)c1 (centres undefined)
inactive: all assays above

CCN(CC)C(=S)SSC(=S)N(CC)CC
inactive: all assays above

CC(COc1ccccc1)N(CCCl)Cc1ccccc1 (centres undefined)
not listed: [9] | [10]
inactive: all other assays above

Cc1ccc(S(=O)(=O)Oc2ccc(N=Nc3ccc(-c4ccc(N=Nc5c(O)ccc6cc(S(=O)(=O)O)cc(S(=O)(=O)O)c56)c(C)c4)cc3C)cc2)cc1
not listed: [9]
inactive: all other assays above

COC(=O)/C=C/c1ccccc1
inactive: all assays above

CCCCCC(=O)O[C@]1(C(C)=O)CC[C@H]2[C@@H]3CCC4=CC(=O)CC[C@]4(C)[C@H]3CC[C@@]21C
active: [9] 268 nM and 194 nM
inactive: all other assays above

[Cl][In]([Cl])[Cl]
not listed: [9]
inactive: all other assays above

NC(N)=Nc1nc(CSCC/C(N)=N/S(N)(=O)=O)cs1
inactive: all assays above

CC(=O)OCC1=C(C(=O)O)N2C(=O)[C@@H](NC(=O)Cc3cccs3)[C@H]2SC1
inactive: all assays above

Cc1c2oc3c(C)ccc(C(=O)N[C@@H]4C(=O)N[C@H](C(C)C)C(=O)N5CCC[C@H]5C(=O)N(C)CC(=O)N(C)[C@@H](C(C)C)C(=O)O[C@@H]4C)c3nc-2c(C(=O)N[C@@H]2C(=O)N[C@H](C(C)C)C(=O)N3CCC[C@H]3C(=O)N(C)CC(=O)N(C)[C@@H](C(C)C)C(=O)O[C@@H]2C)c(N)c1=O (I: T[dV]P[Sar][NMeV] / II: T[dV]P[Sar][NMeV]; ester I:1-I:C, II:1-II:C; linker I:N-II:N via Actinocin(9to1))
active: [9] 0.134 µM
not listed: [8]
inactive: all other assays above

C=C(C)C1CC=C(C)C(OC(C)=O)C1 (centres undefined)
inactive: all assays above

O=C(OCc1ccccc1)c1ccc(O)cc1
not listed: [10]
inactive: all other assays above

CCc1ccc(C(c2ccc(CC)cc2)C(Cl)Cl)cc1
not listed: [9]
inactive: all other assays above

O=C(O)c1cn(-c2ccc(F)cc2)c2cc(N3CCNCC3)c(F)cc2c1=O
inactive: all assays above

CCCCCCCCCCCC[N+](C)(C)C
active: [9] 21.8 µM and 21.9 µM
not listed: [10]
inactive: all other assays above

c1cc(C(c2ccc(OCC3CO3)cc2)C(c2ccc(OCC3CO3)cc2)c2ccc(OCC3CO3)cc2)ccc1OCC1CO1 (centres undefined)
not listed: [10]
inactive: all other assays above

O=C(O)CCc1ccccc1
inactive: all assays above

CC(C)CCOCc1ccccc1
inactive: all assays above

Nc1ccc2cc3ccccc3cc2c1
inactive: [1] | [3] | [4] | [7]
active: [2] 39.8 µM | [6] 39.8 µM [fluorescent] | [10] 39.8 µM [fluorescent]

O=C(O)CP(=O)(O)O
not listed: [5]
inactive: all other assays above

CCCCCCC(O)CCCCCCCCCCC(=O)O (centres undefined)
not listed: [5] | [9] | [10]
inactive: all other assays above

C1COC(NC(C2CC2)C2CC2)=N1
not listed: [5] | [8] | [9]
inactive: all other assays above

OCCN1CCNCC1
not listed: [5]
inactive: all other assays above

CCN(CC)c1ccc2c(C)cc(=O)oc2c1
active: [2] 39.8 µM | [6] 35.5 µM [fluorescent] and 39.8 µM [fluorescent]
inactive: [3] | [4] | [5] | [7]

CC(=O)C1=C(C)[C@@H]2C[C@@]3(C1)[C@H](C)CC[C@H]3C2(C)C
not listed: [5] | [8] | [9]
inactive: all other assays above

Cc1ccnc2c1NC(=O)c1cccnc1N2C1CC1
not listed: [5]
inactive: all other assays above

CN(C)c1ccc2nc3ccc(=[N+](C)C)cc-3sc2c1
inactive: [1] | [2] | [3] | [4] | [6] | [7]
